Screening data as filed in PubChem BioAssay.
Cycloheximide cs = Cycloheximide Counterscreen for Small Molecule Inhibitors of Shiga Toxin | cell reporter, cycloheximide protein synthesis inhibition counterscreen | max response, % | hit rate 12% among 300,000 | AID 2314, 2010; in the data active = max response mostly above about 13%, no sharp cut-off; inactive = mostly below about 14%; note: read at 38.3 µM for the half of the compounds with a filed dose; 0% is about no effect
Shiga toxin inh = A qHTS for Small Molecule Inhibitors of Shiga Toxin. Vero cells, Shiga toxin protein synthesis inhibition reporter. inhibition, % at 38.7 µM. hit rate 9.2% among 290,000; in the data active = inhibition mostly above about 28%, no sharp cut-off; inactive = mostly below about 43%; note: 0% is about no effect
HCMV inh = qHTS Assay for inhibitors of the human cytomegalovirus (HCMV) | HFF cells, HCMV-luciferase reporter, 72 h; stronger effect = lower value | activity change, negative = inhibition, % at 57.5 µM | hit rate 4.5% among 410,000 | AID 1259415, 2018; in the data active = activity change below about -60%; inconclusive = no clear call, values can overlap the other calls; inactive = above about -39%; note: % is set by controls: 0 for no effect and ±100 for the full control effect
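After 16 h attachment at 37C, HFF cells received test compound and HCMV-luciferase (1 PFU/cell); reporter luminescence read 72 h later, data normalized against buffer-only and known inhibitor Salinomycin.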
Pf growth 96h = Primary qHTS for delayed death inhibitors of the malarial parasite plastid, 96 hour incubation; P. falciparum luciferase reporter growth, 96 h; Potency, µM (top dose mostly 28.7 µM), for the others: top-dose activity change, negative = inhibition, most hits filed as inhibitors; hit rate 6.9% among 320,000; note: potency is the fitted concentration of half-maximal effect; % is set by controls: 0 for no effect and ±100 for the full control effect
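P. falciparum expressing integrated firefly luciferase, in erythrocytes at 2% hematocrit, 0.05% parasitemia, incubated with compounds 96 h at 37 C, 5% CO2. Growth inhibition read as loss of luminescence; two-generation exposure targets delayed-death apicoplast inhibitors.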
Pf growth 48h = Primary qHTS for delayed death inhibitors of the malarial parasite plastid, 48 hour incubation; AID 504832, 2011; P. falciparum luciferase growth in erythrocytes, 48 h; hit rate 5.9% among 310,000; Potency, µM (doses to about 28.7 µM), for the others: top-dose activity change, negative = inhibition, usual class: inhibitors; note: potency is the fitted concentration of half-maximal effect; % is set by controls: 0 for no effect and ±100 for the full control effect
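Here the parasites carry a stable luciferase gene and grow inside erythrocytes in Albumax-based RPMI medium with compound for one erythrocytic cycle. Activity is scored as loss of luminescent signal.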
Numbers without * were called inactive; ? = inconclusive; . = no result given; [ ] = another dose, or the depositor's remark. A selection: hits, their analogues and other compounds. The true share with any hit is near 20%. Unless noted, calls come from the whole dose curve; as a rule, active = well fitted inhibition curve with a large enough effect; inconclusive = small, poorly fitted or top-dose-only effect, or another doubt; inactive = no such curve, though single readings can be large or run the other way.

SMILES	Cycloheximide cs	Shiga toxin inh	HCMV inh	Pf growth 96h	Pf growth 48h
Cc1c(Cl)cccc1NC(=O)CC(Cc1ccccc1)C(=O)O (configuration not stated)	2.7	18.6	-24.9	-9.0%	-18.3%
CC1(C)CC(=O)c2sc(NC(=O)CN3CCCCC3)nc2C1	15.8	27.2	-26.1	?	5.0%
COc1ccc(N=c2oc3cc(O)ccc3cc2C(=O)NCC2CCCO2)cc1 (configuration not stated)	16.3	-1.5	4.9	?	?
CCOC(=O)c1ccc(NC(=S)N2CCN(CCNC3=CC(=O)CC(C)(C)C3)CC2)cc1	7.8	-5.8	0.5	-18.2%	0.0262µM*
COc1ccc(NC(=O)N2CCCc3cc(C)ccc32)c(OC)c1	2.3	14.3	?	?	-15.1%
Cc1nc2sc(-c3ccccc3)cc2c(=O)n1-n1cccc1	42.4*	112.9*	11.4	101.9%	80.1%
O=C(NC(=S)N1CCCc2ccccc21)c1ccco1	32.9*	81.9*	110.0	-13.4%	147.7%
COc1ccc(C2C=C(C34CC5CC(CC(C5)C3)C4)NC(=S)N2)cc1 (configuration not stated)	-1.9	-4.4	-22.3	11.7µM*	9.28µM*
C[n+]1cccc(C2C(C#N)=C(N)Oc3c2ccc2ccccc32)c1 (configuration not stated)	50.5*	75.7*	-23.4	?	0.294µM*
O=C(Nc1ccc(Cl)cc1)Nc1cccc2nsnc12	63.6*	113.9*	80.4	-96.0%	-42.0%
O=C(Nc1ccc(F)cc1)c1cc2ccccc2o1	46.3*	57.7*	147.2	?	186.1%
O=C(NCC1CCCO1)c1csc(Nc2cccc3ccccc23)n1 (configuration not stated)	41.1*	77.3*	48.8	-2.7%	?
NC1=NC[C@H](Cc2ccccc2)N1CC1CCCCC1	.	.	-14.6	.	.
O=C(N/N=C1\CC(c2ccccc2)Oc2ccccc21)c1ccccn1 (configuration not stated)	15.4*	50.6*	-14.6	-43.1%[5.75 µM]	?
COc1ccccc1NC(=O)C(=O)NCC(c1ccco1)N1CCc2ccccc21 (configuration not stated)	.	.	-3.8	?	11.7µM*
CNS(=O)(=O)c1cc(Cl)ccc1Sc1ccccc1C(=O)O	1.3	-3.6	32.5	24.4%	28.2%
CC(C)OCCCNC(=O)CN1C(=O)c2ccccc2Sc2ncccc21	.	.	-22.7	.	.
COc1ccc(C(=O)NC(=O)COC(=O)c2ccc(C)o2)cc1	.	.	-20.0	-6.6%	-16.6%
CCOc1ccc(CNc2ccc(S(N)(=O)=O)cc2)cc1	1.2	2.2	-15.6	-36.0%[5.75 µM]	16.2%
CC1=CC(C)[C@@H]2COC(c3ccc(O)cc3)[C@H]1C2C (some centres not stated)	-4.8	-4.1	-36.0	9.28µM*	?
O=C(NCC1CCCCC1)c1ccc(F)cc1Cl	57.0*	89.0*	-14.0	?	58.3%
Cc1ccc(C(=O)C2CCN(CC(=O)N3CCN(c4ccc(F)cc4)CC3)CC2)cc1	-13.0	-20.5	-69.5*	?	-20.3%
Cc1cc2ncn(C(=O)c3ccc4c(c3)OCO4)c2cc1C	10.5	31.1	89.3	2.94µM*	34.9%
N#Cc1nc(-c2cccs2)oc1NCCCN1CCOCC1	-0.2	-2.5	-20.8	?	?
Cc1cc(N2CCCC2)nc2ccc(NC(=S)NC(C)C)cc12	15.5	9.7	?	-24.1%	10.4µM*
SMILES	Cycloheximide cs	Shiga toxin inh	HCMV inh	Pf growth 96h	Pf growth 48h
COc1ccc(NC(=O)N2CCCc3ccccc32)cc1	17.7*	121.6*	39.6	-6.9%	46.7%
CCCn1nnc(NC(=O)c2ccccc2Cl)n1	26.8*	46.4	31.8	.	86.6%
COc1ccc(/C=C(/NC(=O)c2ccc(Br)cc2)C(=O)Nc2cccc(C(=O)O)c2)cc1	.	.	-22.3	.	.
CCOc1cc(NS(=O)(=O)c2ccc(OC)cc2)c(OCC)cc1NC(=O)c1ccco1	1.0	9.6	-96.7*	12.3%	-2.8%
O=C(c1ccco1)N1CCN(Cc2nnc(-c3ccccc3)o2)CC1	-2.8	-8.5	5.9	16.1%	-12.2%
COC(=O)c1ccc(C)c(NC(=O)C(CCSC)NC(=O)c2cc(OC)c(OC)c(OC)c2)c1 (configuration not stated)	1.1	-7.2	35.2	-14.9%	-20.4%
CCOC(=O)c1cnc2ccc(C(=O)OC)cc2c1NCCc1ccc(OC)c(OC)c1	1.4	-12.3	-12.7	1.0%	10.4µM*
O=C(CSCc1ccccc1)Nc1nccs1	18.2*	21.2	-19.0	67.2%	24.5%
Cc1ccc(N2C(=O)[C@@H]3C(c4cccnc4)=NO[C@@H]3C2=O)cc1	7.4	-2.9	31.4	50.7%	21.5%
COC(=O)C1=C(c2cccc(OCc3ccccc3)c2)C[C@@H]2CC[C@H]1N2C(=O)NCc1ccc(F)cc1	.	.	-34.5	9.28µM*	11.7µM*
Cc1ccc(OCCN2CCN(C)CC2)c([N+](=O)[O-])c1	-2.7	18.1	11.2	?	22.3%
CCC(Oc1ccccc1)C(=O)Nc1cc(-c2ccccc2F)nn1-c1ccccc1 (configuration not stated)	.	.	8.6	.	.
CCCCN(CCCC)CC(O)CN(c1cc([N+](=O)[O-])ccc1OC)S(=O)(=O)c1ccccc1 (configuration not stated)	-3.2	-4.7	-20.3	?	13.1µM*
O=C1OC(c2ccccc2)/C(=C(/O)c2ccc(Cl)cc2)C1=O (configuration not stated)	13.1	11.8	-28.0	-27.0%	.
O=C(Nc1ccccc1)c1cc(-n2cnnc2)ccc1Cl	-1.2	-14.1	-16.2	42.7%	-10.6%
O=C(Nc1ccc(Br)cc1)c1ccc(F)c(S(=O)(=O)N2CCN(c3ccccn3)CC2)c1	6.9	8.3	-89.0*	-3.3%	?
COc1cc(/C=C2\SC(=O)N(c3ccc(O)cc3)C2=O)cc(OC)c1OC	0.4	-17.0	-35.4	-2.1%	-4.5%
O=S(=O)(Nc1ccc2c(c1)nc1n2CCN(Cc2ccccc2)C1)c1ccc(Cl)cc1	-2.6	-5.0	44.9	38.4%	9.28µM*
Cc1ccc(Nc2ncccc2C(N)=O)cc1	94.1*	119.2*	79.5	157.0%	192.5%
CCOc1ccccc1N1CCN(C(=O)c2cc3cc(OC)ccc3[nH]2)CC1	14.2	-6.8	.	?	?
CCOC(=O)N1CCC(N2Cc3cccc(C(=O)N4CCN(c5cccc(C)c5C)CC4)c3C2=O)CC1	-1.6	13.8	1.2	?	10.4µM*
CC(=O)Nc1ccc(C(=O)CS(=O)(=O)c2ccc(C)cc2)cc1	7.9	24.8	?	13.6%	13.2%
CC(C)CNC(=O)CCSc1nc(-c2ccc3c(c2)OCO3)cc(C(F)(F)F)n1	.	.	-8.4	.	.
Cc1cc(NS(=O)(=O)c2ccc(NC(=O)c3cc(-c4cccnc4)nc4ccc(Cl)cc34)cc2)no1	-3.9	-11.6	-2.2	25.7%	1.5%
Cc1ccc(CNc2cnn(C34CC5CC(CC(C5)C3)C4)c(=O)c2Cl)cc1	1.4	2.1	-23.6	?	3.6%
CCCNS(=O)(=O)c1ccc(CCC(=O)N2CCN(c3ccc(F)cc3)CC2)cc1	-5.8	-16.6	-65.4*	42.3%	0.9%
